Experimental findings from PubChem BioAssay (NCI) are described below.

The panel holds about 79,000 compounds, 15% with a hit somewhere; the sample as a whole holds those more often. Values without a mark were called inactive. Activity calls are given as the source filed them. Rule as the data show it: active = growth inhibition above about 70%; inactive = the rest.

A short description of assay [1]: NCI Yeast Anticancer Drug Screen. Data for the rad50 strain (AID 155).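 Also: 0% = growth of vehicle-only cultures of the same strain.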 As to conditions: S. cerevisiae rad50 strain growth inhibition; at 50.0 µM; active compounds read high. The essentials:
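Genetically altered yeast (DNA repair pathway); compound treatment; growth inhibition vs vehicle ctrl.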

Assay [2] is described as follows: NCI Yeast Anticancer Drug Screen. Data for the mec2-1 strain (AID 157). Particulars: S. cerevisiae mec2-1 strain, at 50.0 µM, active compounds read high. The essentials:
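Cells of the genetically defined mec2-1 yeast strain are incubated with test compound. Inhibition of growth is calculated against vehicle-treated controls.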

Assay [3] is described as follows: NCI Yeast Anticancer Drug Screen. Data for the sgs1 mgt1 strain (AID 161).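 Also: 0% = growth of cultures given vehicle only.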 As to conditions: S. cerevisiae sgs1 mgt1 strain, at 50.0 µM, active compounds read high. The essentials:
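Mutant yeast exposed to compound; growth scored against vehicle-only wells.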

Assay [4] is described as follows: NCI Yeast Anticancer Drug Screen. Data for the cln2 rad14 strain (AID 165).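 Also: 0% = growth equal to vehicle treated cultures.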 As to conditions: S. cerevisiae cln2 rad14 strain, at 50.0 µM, active compounds read high. The essentials:
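The screen exposed genetically defined yeast (cln2 rad14) to test compounds and scored growth inhibition relative to vehicle-treated controls.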

Assay [5] in a line: NCI Yeast Anticancer Drug Screen. Data for the bub3 strain (AID 167). Particulars: S. cerevisiae bub3 mutant strain, at 50.0 µM, active compounds read high. The essentials:
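Yeast carrying a defined mutation is treated with each compound, and growth is compared with that of vehicle-exposed cells to give inhibition.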

A short description of assay [6]: NCI Yeast Anticancer Drug Screen. Data for the mlh1 rad18 strain (AID 175). Particulars: S. cerevisiae mlh1 rad18 strain growth inhibition; at 50.0 µM; active compounds read high. Put shortly:
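Compound-treated yeast growth, normalised to vehicle controls. Strain bears defined DNA repair mutations.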

Take `CN(C)S(=O)(=O)c1cccc2ccccc12`: the growth inhibition in assay [1] was 3.35%; in assay [2], 7.85%; in assay [3], -7.35%; in assay [4], -6.9%; in assay [5], 2.45%; in assay [6], -8.65%.
For the compound `CN(C)CCCNc1ccc2nnn3c4ccc(O)cc4c(=O)c1c23`, the growth inhibition in assay [1] was -4.2%; in assay [2], 1.25%; in assay [3], 0.9%; in assay [4] it was 0.15%; in assay [5], 2.65%; in assay [6], 19%.
For the compound `CCC1OC(=O)CC(O)C(C)C(OC2OC(C)C(O)C(N(C)C)C2O)C(CC=O)CC(C)C(=O)/C=C/C2(C)OC2C1C` (stereo unspecified), the growth inhibition in assay [1] is -13.4%; in assay [2], -43%; in assay [3], -23.5%; in assay [4] it was -18.7%; in assay [5], -28.9%; in assay [6], -36.4%.
As to `CN(Nc1c([N+](=O)[O-])cc([N+](=O)[O-])cc1[N+](=O)[O-])c1ccc2ccccc2c1`, the growth inhibition was 14.2% in assay [1]; 7.3% in assay [2]; 21.4% in assay [3]; 24.2% in assay [4]; 7.2% in assay [5]; 8.35% in assay [6].
As for `COc1ccc(C(C)=O)c(O)c1`, the growth inhibition in assay [1] is -10.4%; in assay [2] it was -15.2%; in assay [3], -10.2%; in assay [4], -3.7%; in assay [5], 3.2%; in assay [6], 5.2%.
Regarding `NNC(=O)c1cccc2c1Oc1ccccc1S2`, the growth inhibition in assay [1] was 21.5%; in assay [2] it was -12.9%; in assay [3], 10.9%; in assay [4], -63.9%; in assay [5], -11.9%; in assay [6], 25.1%.
With `Cn1c(-c2ccc(-c3cc(-c4cccs4)c(-c4cccs4)n3C)cc2)cc(-c2cccs2)c1-c1cccs1`, the growth inhibition in assay [1] was 11.7%; in assay [2] it was -15%; in assay [3], 14.8%; in assay [4], -16.9%; in assay [5], 1.55%; in assay [6], 17.8%.
`COC(=O)/C=C(\C)CC(O)/C=C(\C)CCC=C(C)C` (stereo unspecified): the growth inhibition in assay [1] was 21.1%; in assay [2] it was 49.1%; in assay [3] it was 75.1% (active); in assay [4], 12.8%; in assay [5], 60.5%; in assay [6], -23.1%.
Turning to `N#Cc1ccc(CC(=O)O)cc1`, the growth inhibition is 25.2% in assay [1]; -16.5% in assay [2]; 6.9% in assay [3]; 0.35% in assay [4]; -7.95% in assay [5]; -7.75% in assay [6].
In the case of `O=S(=O)(Cl)c1ccc(I)cc1`, the growth inhibition in assay [1] is -5.2%; in assay [2], -21.2%; in assay [3] it was -12.3%; in assay [4], 22.4%; in assay [5] it was -2.2%; in assay [6] it was -20.6%.
`CN=CN(C)c1c2ccccc2nc2ccccc12`: the growth inhibition in assay [1] is 5.6%; in assay [2], -11.3%; in assay [3] it was -5.05%; in assay [4], 10.7%; in assay [5], 9.75%; in assay [6], -1.25%.
Turning to `CN(C)CCCN(c1nc2cc(Cl)ccc2o1)c1nc2cc(Cl)ccc2o1`, the growth inhibition was 33.7% in assay [1]; 17.1% in assay [2]; 36.1% in assay [3]; 52.9% in assay [4]; 8.7% in assay [5]; 48.5% in assay [6].
As to `O=C(O)CS(=O)(=O)O`, the growth inhibition was 11.2% in assay [1]; 0.45% in assay [2]; -4.3% in assay [3]; 5.3% in assay [4]; 0.75% in assay [5]; 5.55% in assay [6].
Take `O=S1c2ccccc2N=C(c2ccc3ccccc3c2)CC1C1=CC=CCC1` (stereo unspecified): the growth inhibition is -27.4% in assay [1]; -33.1% in assay [2]; -3.1% in assay [3]; -2.65% in assay [4]; 3.85% in assay [5]; -11.8% in assay [6].
For the compound `COc1ccc2nc(NC(=O)C(=O)C(C(=O)c3ccccc3-c3ccccc3)C3OC(=O)c4ccccc43)sc2c1` (stereo unspecified), the growth inhibition in assay [1] is -3.6%; in assay [2], 9.75%; in assay [3], -14.2%; in assay [4], 0.7%; in assay [5], -1.1%; in assay [6], -16.1%.
As to `CC(C#N)(Nc1ccccc1)c1ccccc1` (stereo unspecified), the growth inhibition in assay [1] is 0.6%; in assay [2], 6.75%; in assay [3], 6.9%; in assay [4], -32.6%; in assay [5] it was -10.7%; in assay [6] it was -6.4%.
Consider `O=C1C2=C(c3ccccc31)C(c1ccc(Cl)cc1)NC(=S)N2` (stereo unspecified), for which the growth inhibition in assay [1] was 52.6%; in assay [2], 26.5%; in assay [3], 57.8%; in assay [4] it was 35.2%; in assay [5] it was 44.4%; in assay [6], 60.1%.
In the case of `CC(=O)c1cccc(C(=O)O)c1`, the growth inhibition in assay [1] is -17.4%; in assay [2], 1.95%; in assay [3], -11.7%; in assay [4] it was -29.7%; in assay [5], -2.35%; in assay [6], -4.3%.
For `C/C(=N\N(C)S(=O)(=O)c1ccc(C)cc1)c1ccccc1`, the growth inhibition is 10.1% in assay [1]; -6.9% in assay [2]; -5.5% in assay [3]; -30.1% in assay [4]; -10.1% in assay [5]; 0.65% in assay [6].
For `CCCCNC1(N(C)C)N=C(N(C)C)N=C(N(C)C)O1` (stereo unspecified), the growth inhibition in assay [1] was -2.2%; in assay [2] it was -1.4%; in assay [3], -1.05%; in assay [4], 17.8%; in assay [5], 8.35%; in assay [6], -0.45%.
For the compound `CCCCNC(=O)c1ccccc1N`, the growth inhibition in assay [1] is -20.2%; in assay [2] it was -6.15%; in assay [3] it was -30.7%; in assay [4], -8%; in assay [5], -16%; in assay [6], -22.4%.
As for `CC(C)C(=O)OCCCc1ccccc1`, the growth inhibition is 11.7% in assay [1]; -5.3% in assay [2]; 1.8% in assay [3]; 7.45% in assay [4]; 21.5% in assay [5]; 12.8% in assay [6].
Consider `COc1ccc(NC(C)=O)cc1Br`, for which the growth inhibition is -12.8% in assay [1]; -40.5% in assay [2]; -11.1% in assay [3]; -16.8% in assay [4]; -17.6% in assay [5]; -20.9% in assay [6].
Regarding `CCOC(=O)c1cc(C)[nH]c1C`, the growth inhibition in assay [1] is 2.65%; in assay [2], -1.9%; in assay [3], -0.55%; in assay [4], -17.6%; in assay [5], 23.2%; in assay [6], 3.9%.
`COC1=C(N=[N+]=[N-])C(=O)c2ccccc2C1=O`: the growth inhibition was 38% in assay [1]; 8.95% in assay [2]; 7.25% in assay [3]; -34.2% in assay [4]; -6.8% in assay [5]; 16.1% in assay [6].
As to `CCOC(=O)C1CC(=O)c2cc(OC)c(OC)cc2C1c1ccc(OC)c(OC)c1` (stereo unspecified), the growth inhibition was 1.85% in assay [1]; -14.1% in assay [2]; 0.1% in assay [3]; -29.7% in assay [4]; 13.8% in assay [5]; -26.4% in assay [6].
On to `CCN(CC)CCN(C)c1ccccc1`, for which the growth inhibition in assay [1] is 9.85%; in assay [2], 4.35%; in assay [3] it was -2.05%; in assay [4], -1.05%; in assay [5], -0.1%; in assay [6], 0.3%.
Regarding `COc1cc(C2c3cc4c(cc3OC(NNC(N)=O)C2C)OCO4)cc(OC)c1OC` (stereo unspecified), the growth inhibition in assay [1] is -4.1%; in assay [2], 6.4%; in assay [3] it was 6.7%; in assay [4], -19.6%; in assay [5], 11.5%; in assay [6], 10.4%.
In the case of `C/C=C(\C)C(=O)OC1CC(OC(=O)/C(C)=C/C)C2(C)C3C(=O)C=C(C)C2C3C1(C)C` (stereo unspecified), the growth inhibition in assay [1] was 18.8%; in assay [2] it was 5.85%; in assay [3], 34.6%; in assay [4] it was 25.6%; in assay [5], 3.05%; in assay [6], 6.8%.
`CC(=O)OC1C(C)OC(n2cnc3c(=O)[nH]cnc32)C1OC(C)=O` (stereo unspecified): the growth inhibition in assay [1] was 2.95%; in assay [2] it was -15.6%; in assay [3] it was -0.45%; in assay [4] it was -3.45%; in assay [5], -2%; in assay [6], 10.8%.
For `CC1CCC(C(C)(C)c2ccccc2)C(=O)C1` (stereo unspecified), the growth inhibition is 12.1% in assay [1]; -17.6% in assay [2]; -9.4% in assay [3]; 19.4% in assay [4]; -19% in assay [5]; 15.4% in assay [6].
As to `COc1ccc(CNc2ncccn2)cc1`, the growth inhibition in assay [1] was 14.1%; in assay [2], -23.7%; in assay [3] it was 0.7%; in assay [4], 9.5%; in assay [5], -12%; in assay [6] it was 13.5%.
Turning to `COc1ccc2ccc3c(OC(C)=O)ccc(CCN(C)C(C)=O)c3c2c1OC(C)=O`, the growth inhibition in assay [1] was 19.1%; in assay [2], 25.9%; in assay [3] it was 18.9%; in assay [4] it was 31.5%; in assay [5] it was 2.25%; in assay [6], 4.85%.
For the compound `C/C(=C\CNc1ncnc2c1ncn2CCC(=O)OC(C)(C)C)CO`, the growth inhibition was -12.3% in assay [1]; -8.7% in assay [2]; -49.1% in assay [3]; 13.1% in assay [4]; 5.6% in assay [5]; -17.6% in assay [6].
Regarding `C=CCNC(=O)/C=C/C`, the growth inhibition is 1.95% in assay [1]; 0.65% in assay [2]; -2.1% in assay [3]; 1.8% in assay [4]; 9.75% in assay [5]; -4.35% in assay [6].
Turning to `CCC(=O)C(CC)c1ccccc1` (stereo unspecified), the growth inhibition in assay [1] is 9.25%; in assay [2], -8%; in assay [3], -4.8%; in assay [4], 2.2%; in assay [5], 4.4%; in assay [6], 4.55%.
